Several values for one entry are separate records, joined by “and”; a condition that tells them apart may be missing. Identical values can stand only once. Results filed as inconclusive are left out. Where a call stands in place of a potency, no number is given. Activity calls are given as the source filed them. Unless noted, calls follow the shape of the dose curve; as a rule, active = well fitted curve in the direction sought with a large enough effect; inconclusive = small, poorly fitted or top-dose-only effect, or another doubt; inactive = no such curve, though single readings can be large; an effect the other way counts as inactive or inconclusive. Numbered stars: 1 amine (or outer) side, 2 acyl side, 3 side chain; on linkers, the order of the positions; unused ones are H or OH. Bridge positions count the residues as written; N and C are the ends. Square brackets hold non-standard residues; d marks the D form. Peptide text beside a SMILES is read from it. I, II: the chains in the order shown. Actinocin(9to1) = Cc1c2oc3c(C)ccc(C(=O)[*:1])c3nc-2c(C(=O)[*:2])c(N)c1=O; NMeV = CN[C@H](C(=O)O)C(C)C; Sar = CNCC(=O)O
How the values were obtained:
[1] = molecular target: Voltage-gated inwardly rectifying potassium channel KCNH2 (Homo sapiens) (UniProt Q12809); test: qHTS Assay for Small Molecule Inhibitors of the Human hERG Channel Activity (AID 588834);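 also: lower thallium flux fluorescence means stronger hERG block; nearly all actives have a fitted effect of over 50% in size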; also: potency is read from the fitted curve at half-maximal effect
Procedure, shortened: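 hERG-BacMam U2OS, 2000 cells/well; 0.7X FluxOR loading 1 hr RT dark; cpd ~10 min 37 °C; stim buffer; FDSS fluorescence 2 min @ 1 s; AC50 Hill fit.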

[2] = qHTS assay for small molecule agonists of retinoid X receptor alpha signaling (AID 588544; calls by dose curve); conditions: HEK293T RXRa-UAS-bla, beta-lactamase reporter, 18 h; 530 nm emission
[3] = molecular target: Retinoic acid receptor RXR-alpha (Homo sapiens) (UniProt P19793); test: as above
[4] = molecular target: Thyroid hormone receptor beta (Homo sapiens) (UniProt P10828); test: qHTS assay for small molecule agonists of thyroid hormone receptor beta signaling (AID 588545; calls by dose curve)
Procedure, shortened: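 Cells (2500/well) were seeded, incubated 4 hrs at 37 C, dosed with a compound series, incubated 18 hrs, loaded with CCF4 dye for 2 hrs at RT, then read for fluorescence. Data were scaled between DMSO (0%) and 10 nM T3 (100%).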

[5] = qHTS assay for small molecule antagonists of retinoid X receptor alpha signaling (AID 588546; active = well fitted inhibition curve with a large enough effect in the signal ratio, with a control signal flat, not every such curve was filed as active; the % refers to the signal ratio; also: potency is read from the fitted curve at half-maximal effect;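 as to max response: cells stimulated with 9-cis-retinoic acid as agonist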); conditions: HEK293T RXRa-UAS-bla, beta-lactamase ratio, antagonist mode; measured here: W530 green channel, cytotoxicity proxy
Procedure, shortened: (§1)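 Beta-lactamase reporter inhibition, read as CCF4 fluorescence ratio (ex 405, em 460/530 nm) after 2 h at RT. HEK293T UAS-bla cells, 2500/well, were stimulated with 9-cis-RA at 500 or 100 nM final alongside test compound for 18 h at 37 C.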

[6] = molecular target: Retinoic acid receptor RXR-alpha (Homo sapiens) (UniProt P19793); test: as above; conditions: HEK293T RXRa-UAS-bla, beta-lactamase ratio, antagonist mode
Procedure, shortened: as §1

[7] = molecular target: Thyroid hormone receptor beta (Homo sapiens) (UniProt P10828); test: qHTS assay for small molecule antagonists of thyroid hormone receptor beta signaling (AID 588547; active = well fitted inhibition curve with a large enough effect in the signal ratio, with a control signal flat, not every such curve was filed as active; the % refers to the signal ratio; also: potency is read from the fitted curve at half-maximal effect;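 as to activity change % (negative = inhibition): cells stimulated with 0.4 nM T3 agonist during compound exposure; series mostly up to about 77 µM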); conditions: TR-UAS-bla HEK293, beta-lactamase ratio, antagonist mode, 18 h
Procedure, shortened: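 TR-UAS-bla GripTite HEK293 cells in 2% charcoal/dextran FBS medium; compounds 0.59 nM to 92 uM with T3 at 0.4nM final, 18 h at 37 C. Beta-lactamase read by CCF4 fluorescence (460/530 nm); Hill fits gave IC50 and efficacy.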

[8] = molecular target: Luciferin 4-monooxygenase (Photinus pyralis) (UniProt P08659); test: Biochemical firefly luciferase enzyme assay for NPC (AID 624030);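 also: purified P. pyralis luciferase at 10 nM with luciferin and ATP substrate; series mostly up to about 59 µM; nearly all actives have a fitted effect of over 70% in size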
Procedure, shortened: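 Purified P. pyralis luciferase at 10 nM in 50 mM Tris Acetate (final), luminescence read within 5 minutes of enzyme addition to compounds. Activity normalised to PTC124 versus DMSO; concentration-response curves classed by r2, magnitude and activity.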

[9] = S16 Schwann cell viability assay (CellTiter-Glo assay) (AID 624031);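 also: cellular ATP luminescence as a viability measure; series mostly up to about 58 µM; nearly all actives have a fitted effect of over 70% in size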
Procedure, shortened: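 Native S16 Schwann cells (rat), serum-containing medium, overnight attachment then 24 h drug exposure at 37 °C/5% CO2. CellTiter-Glo ATP signal; normalized to cell-free and vehicle wells.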

[10] = S16 Schwann cell PMP22 intronic element firefly luciferase assay (AID 624032); also: nearly all actives have a fitted effect of over 30% in size; also: potency is read from the fitted curve at half-maximal effect
Procedure, shortened: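 Rat S16 Schwann cells stably carrying firefly luciferase driven by a PMP22 intronic element, in 10% FBS, treated 24 h at 37 C. ONE-Glo luminescence normalized to PTC124 control and DMSO (0%); curves classed by r2, magnitude and activity.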

Chain of Luciferin 4-monooxygenase (Photinus pyralis) (P08659 whole entry, looked up): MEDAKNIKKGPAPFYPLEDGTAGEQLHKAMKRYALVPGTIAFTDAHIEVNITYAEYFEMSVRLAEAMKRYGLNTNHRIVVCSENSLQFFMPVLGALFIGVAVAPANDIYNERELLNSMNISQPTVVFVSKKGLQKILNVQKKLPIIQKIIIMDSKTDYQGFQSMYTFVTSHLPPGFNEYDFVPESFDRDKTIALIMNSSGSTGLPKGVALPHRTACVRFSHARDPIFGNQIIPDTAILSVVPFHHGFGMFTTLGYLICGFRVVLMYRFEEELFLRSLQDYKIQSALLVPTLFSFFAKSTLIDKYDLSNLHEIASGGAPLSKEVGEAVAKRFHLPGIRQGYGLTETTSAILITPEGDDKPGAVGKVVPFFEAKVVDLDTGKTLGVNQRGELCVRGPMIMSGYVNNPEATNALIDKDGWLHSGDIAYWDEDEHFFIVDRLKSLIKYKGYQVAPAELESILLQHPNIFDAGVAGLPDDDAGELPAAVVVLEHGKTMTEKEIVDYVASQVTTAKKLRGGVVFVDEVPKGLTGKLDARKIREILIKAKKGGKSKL
Chain of Voltage-gated inwardly rectifying potassium channel KCNH2 (Homo sapiens) (Q12809 whole entry, looked up): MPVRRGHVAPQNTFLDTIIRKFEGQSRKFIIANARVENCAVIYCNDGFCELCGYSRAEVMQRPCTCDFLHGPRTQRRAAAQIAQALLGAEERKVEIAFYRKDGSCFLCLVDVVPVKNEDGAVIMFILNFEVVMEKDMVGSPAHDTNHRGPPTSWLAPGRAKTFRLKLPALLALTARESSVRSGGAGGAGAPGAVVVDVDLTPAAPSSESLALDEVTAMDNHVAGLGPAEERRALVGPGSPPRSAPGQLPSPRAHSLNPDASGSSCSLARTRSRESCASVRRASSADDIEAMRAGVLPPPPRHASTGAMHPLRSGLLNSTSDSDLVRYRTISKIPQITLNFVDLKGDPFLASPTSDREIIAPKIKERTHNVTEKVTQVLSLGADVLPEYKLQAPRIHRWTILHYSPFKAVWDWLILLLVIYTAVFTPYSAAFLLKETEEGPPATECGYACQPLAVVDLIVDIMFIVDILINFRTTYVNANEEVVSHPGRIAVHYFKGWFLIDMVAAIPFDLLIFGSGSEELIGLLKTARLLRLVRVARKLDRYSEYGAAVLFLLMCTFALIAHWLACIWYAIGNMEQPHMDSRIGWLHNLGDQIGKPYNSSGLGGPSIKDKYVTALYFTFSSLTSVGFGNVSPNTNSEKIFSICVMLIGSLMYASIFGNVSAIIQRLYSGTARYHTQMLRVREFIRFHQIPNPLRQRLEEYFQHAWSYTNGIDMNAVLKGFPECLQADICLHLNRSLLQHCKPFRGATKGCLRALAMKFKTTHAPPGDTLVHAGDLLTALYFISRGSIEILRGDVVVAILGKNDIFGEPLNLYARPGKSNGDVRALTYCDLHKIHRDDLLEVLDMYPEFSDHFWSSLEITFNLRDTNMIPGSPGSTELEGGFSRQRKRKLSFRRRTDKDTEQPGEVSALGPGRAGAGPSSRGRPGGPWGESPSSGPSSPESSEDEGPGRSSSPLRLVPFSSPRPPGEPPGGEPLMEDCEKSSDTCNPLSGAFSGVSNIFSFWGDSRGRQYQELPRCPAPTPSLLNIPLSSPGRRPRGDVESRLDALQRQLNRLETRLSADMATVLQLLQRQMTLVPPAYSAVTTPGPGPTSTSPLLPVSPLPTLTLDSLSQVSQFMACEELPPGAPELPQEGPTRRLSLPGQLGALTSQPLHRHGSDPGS
Chain of Thyroid hormone receptor beta (Homo sapiens) (P10828 whole entry, looked up): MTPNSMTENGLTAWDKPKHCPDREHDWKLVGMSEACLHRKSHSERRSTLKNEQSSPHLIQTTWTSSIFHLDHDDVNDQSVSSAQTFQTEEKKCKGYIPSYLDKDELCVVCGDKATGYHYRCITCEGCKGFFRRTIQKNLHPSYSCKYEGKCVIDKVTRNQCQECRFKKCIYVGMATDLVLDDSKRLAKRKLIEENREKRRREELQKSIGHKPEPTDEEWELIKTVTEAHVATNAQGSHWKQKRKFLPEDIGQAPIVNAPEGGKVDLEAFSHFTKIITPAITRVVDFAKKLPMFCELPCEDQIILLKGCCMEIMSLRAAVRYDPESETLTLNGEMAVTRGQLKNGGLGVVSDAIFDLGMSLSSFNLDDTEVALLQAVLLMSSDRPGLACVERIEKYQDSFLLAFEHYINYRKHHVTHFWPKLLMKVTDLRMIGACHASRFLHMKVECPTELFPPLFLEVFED
Chain of Retinoic acid receptor RXR-alpha (Homo sapiens) (P19793 whole entry, looked up): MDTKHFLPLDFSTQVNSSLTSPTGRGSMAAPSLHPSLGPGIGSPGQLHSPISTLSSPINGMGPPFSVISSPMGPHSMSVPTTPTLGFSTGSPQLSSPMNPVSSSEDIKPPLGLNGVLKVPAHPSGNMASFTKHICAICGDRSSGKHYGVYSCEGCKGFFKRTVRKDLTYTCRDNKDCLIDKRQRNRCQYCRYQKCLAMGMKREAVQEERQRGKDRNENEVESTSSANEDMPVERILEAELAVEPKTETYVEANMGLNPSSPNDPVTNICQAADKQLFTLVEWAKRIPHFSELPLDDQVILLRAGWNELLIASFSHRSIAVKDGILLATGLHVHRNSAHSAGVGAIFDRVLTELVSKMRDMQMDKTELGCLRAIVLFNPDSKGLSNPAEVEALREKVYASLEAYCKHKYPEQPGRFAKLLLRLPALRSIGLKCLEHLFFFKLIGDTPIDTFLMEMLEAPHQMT

## NC(=O)c1cc[n+](CC2=C(C(=O)[O-])N3C(=O)[C@@H](NC(=O)Cc4cccs4)[C@H]3SC2)cc1
[1]
  Potency: inactive

## CC(O)C(=O)O (configuration not stated)
[2]
  max response: -16.3%
[3]
  outcome: inactive
[4]
  outcome: inactive
[5]
  max response: 7.59%
[6]
  max response: 2.3% (inactive)
[7]
  activity change % (negative = inhibition): -8.09% (inactive)
[1]
  Potency: inactive
[8]
  Potency: inactive
[9]
  Potency: inactive
[10]
  Potency: inactive

## CN(C)CC/C=C1/c2ccccc2COc2ccc(CC(=O)O)cc21
[1]
  Potency: inactive

## CN(C)C(=S)SC(=S)N(C)C
[2]
  max response: 0.136%
[3]
  outcome: inactive
[4]
  outcome: inactive
[5]
  max response: 5.78%
[6]
  max response: -27.1% (inactive)
[7]
  activity change % (negative = inhibition): 10.8% (inactive)
[1]
  Potency: inactive

## Oc1ccc(O)cc1
[4]
  outcome: inactive
[1]
  Potency: inactive
[8]
  Potency: inactive

## CC(C)(Oc1ccc(Cl)cc1)C(=O)O
[2]
  max response: -16.7%
[3]
  outcome: inactive
[4]
  outcome: inactive
[5]
  max response: -15.3%
[6]
  max response: 2.91% (inactive)
[1]
  Potency: inactive
[8]
  Potency: inactive
[9]
  Potency: inactive
[10]
  Potency: inactive

## Cc1c2oc3c(C)ccc(C(=O)N[C@@H]4C(=O)N[C@H](C(C)C)C(=O)N5CCC[C@H]5C(=O)N(C)CC(=O)N(C)[C@@H](C(C)C)C(=O)O[C@@H]4C)c3nc-2c(C(=O)N[C@@H]2C(=O)N[C@H](C(C)C)C(=O)N3CCC[C@H]3C(=O)N(C)CC(=O)N(C)[C@@H](C(C)C)C(=O)O[C@@H]2C)c(N)c1=O (I: T[dV]P[Sar][NMeV] / II: T[dV]P[Sar][NMeV]; ester I:1-I:C, II:1-II:C; linker I:N-II:N via Actinocin(9to1))
[4]
  outcome: inactive
[5]
  max response: -13.6% and -1.23%
[6]
  Potency: 31.6 nM (active) and 14.1 nM (active)
[7]
  Potency: 50.1 nM (active)
[1]
  Potency: inactive
[8]
  Potency: inactive
[9]
  Potency: inactive

## O=C1OC(c2ccc(O)cc2)(c2ccc(O)cc2)c2ccccc21
[2]
  max response: 14.6% and 3.81%
[3]
  outcome: inactive
[4]
  outcome: inactive
[5]
  max response: 6.51%
[6]
  max response: -28% (inactive)
[7]
  activity change % (negative = inhibition): -18.5% (inactive) and 8.75% (inactive)
[1]
  Potency: 15.8 µM (active)
[10]
  Potency: 25.6 µM (active)

## CC(Cc1ccccc1)(NC(=O)CN)c1ccccc1 (configuration not stated)
[1]
  Potency: inactive

## COc1cccc2c1C(=O)c1c(O)c3c(c(O)c1C2=O)C[C@@](O)(C(C)=O)C[C@@H]3O[C@H]1C[C@H](N)[C@H](O)[C@H](C)O1
[5]
  max response: -11.9%
[6]
  Potency: 5.62 µM (active)
[7]
  Potency: 5010 nM (active)
[1]
  Potency: inactive
[9]
  Potency: inactive
[10]
  Potency: inactive

## COc1cc2c(cc1OC)[C@@H]1CC(=O)[C@@H](CC(C)C)CN1CC2
[1]
  Potency: inactive

## C=CCc1ccc(O)c(OC)c1
[2]
  max response: -13.4% and -16.3%
[3]
  outcome: inactive
[5]
  max response: -4.42% and -7.03%
[6]
  max response: -1.42% (inactive) and -1.33% (inactive)
[1]
  Potency: inactive
[8]
  Potency: inactive
[9]
  Potency: inactive

## CC(O)(P(=O)(O)O)P(=O)(O)O
[2]
  max response: -19.3%
[3]
  outcome: inactive
[4]
  outcome: inactive
[5]
  max response: -2.39%
[6]
  max response: -16.3% (inactive)
[7]
  activity change % (negative = inhibition): -8.4% (inactive)
[8]
  Potency: inactive
[9]
  Potency: inactive

## C[C@H]1C[C@H]2[C@@H]3CCC4=CC(=O)C=C[C@]4(C)[C@@]3(Cl)[C@@H](O)C[C@]2(C)[C@@]1(O)C(=O)CO
[4]
  outcome: inactive
[5]
  max response: 10.8%
[6]
  max response: -25.7% (inactive)
[7]
  activity change % (negative = inhibition): 1.92% (inactive)
[1]
  Potency: inactive
[8]
  Potency: inactive
[9]
  Potency: inactive
[10]
  Potency: inactive

## Cc1cc(=O)n(-c2ccccc2)n1C
[2]
  max response: -30.7%
[3]
  outcome: inactive
[5]
  max response: -18.2%
[6]
  max response: 0.0131% (inactive)
[7]
  activity change % (negative = inhibition): 5.56% (inactive)
[1]
  Potency: inactive
[8]
  Potency: inactive
[9]
  Potency: inactive
[10]
  Potency: inactive

## CC(C)C[C@H]1C(=O)N2CCC[C@H]2[C@]2(O)O[C@](NC(=O)[C@@H]3C=C4c5cccc6[nH]c(Br)c(c56)C[C@H]4N(C)C3)(C(C)C)C(=O)N12
[1]
  Potency: inactive

## CC(=O)OCC(=O)[C@@]1(O)CC[C@H]2[C@@H]3CCC4=CC(=O)C=C[C@]4(C)[C@H]3[C@@H](O)C[C@@]21C
[1]
  Potency: inactive

## COc1cccc2c1C(=O)c1c(O)c3c(c(O)c1C2=O)C[C@@](O)(C(=O)CO)C[C@@H]3O[C@H]1C[C@H](N)[C@H](O)[C@H](C)O1
[4]
  outcome: inactive
[5]
  max response: -19.8%
[6]
  Potency: 2 µM (active)
[7]
  Potency: 5.62 µM (active) and 4.47 µM (active)
[1]
  Potency: inactive

## C[C@]12CC[C@@H]3c4ccc(O)cc4CC[C@H]3[C@@H]1CC[C@@H]2O
[2]
  max response: 6.82%
[3]
  outcome: inactive
[9]
  Potency: inactive
[10]
  Potency: inactive

## CC(=O)O[C@H]1C[C@@H]2CC[C@@H]3[C@H](CC[C@@]4(C)[C@H]3C[C@H]([N+]3(C)CCCCC3)[C@@H]4OC(C)=O)[C@@]2(C)C[C@@H]1[N+]1(C)CCCCC1
[1]
  Potency: inactive

## CCCCC(=O)O[C@]1(C(=O)CO)CC[C@H]2[C@@H]3CCC4=CC(=O)CC[C@]4(C)[C@H]3[C@@H](O)C[C@@]21C
[1]
  Potency: inactive

## O=c1ccc2ccccc2o1
[2]
  max response: -0.417% and -9.49%
[3]
  outcome: inactive
[4]
  outcome: inactive
[5]
  max response: 0.52% and -14.8% and -12.1%
[6]
  max response: 19.9% (inactive) and -2.2% (inactive) and -3.66% (inactive)
[7]
  activity change % (negative = inhibition): -6.73% (inactive) and 13.3% (inactive) and -20.8% (inactive)
[1]
  Potency: inactive
[8]
  Potency: inactive
[9]
  Potency: inactive
[10]
  Potency: inactive

## C=C(CC)C(=O)c1ccc(OCC(=O)O)c(Cl)c1Cl
[4]
  outcome: inactive
[1]
  Potency: inactive
[8]
  Potency: inactive
[9]
  Potency: inactive
